# In the library only some 12% were active in any assay of this set; here they are far more common.
# Sfp PPTase inh: Sfp phosphopantetheinyl transferase inhibition; Q9F4F7; Biochemical Sfp PPTase activity, qHTS; Potency, µM, inactives show largest response in the series, negative = inhibition, hits mostly inhibitors; hit rate 3.5% among 310,000; AID 1490;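 further: the enzyme is Sfp with the accession as filed and its product quenches rhodamine fluorescence; 0% = enzyme reaction without inhibitor and -100% = no enzyme wells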
#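 Sfp 15 nM + cpd, 15 min RT; start w/ rhodamine-CoA 5 uM, BHQ-2-YbbR 12.5 uM (final); 50 mM Hepes pH 7.6, 10 mM MgCl2, 0.01% NP-40, 0.01% BSA; read 525/598 nm at 0 and 30 min.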
# BAZ2B block: inhibitors of human BAZ2B bromodomain | Q9UIF8 | AlphaScreen BAZ2B-H3K14Ac peptide displacement | Potency, µM (doses to about 114 µM), for the others: at the highest dose activity change, negative = inhibition, most hits filed as inhibitors | hit rate 4.4% among 360,000; further: on the % scale 0 is the no-effect control and ±100 the full control effect; nearly all actives have a fitted effect of over 60% in size
#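 AlphaScreen displacement: compounds (up to 110uM) incubated 30 min at room temperature with a preformed 50 nM BAZ2B/50 nM biotinylated H3K14Ac peptide complex in PBS pH 7.4 with Tween-20. Donor and acceptor beads at 10 ug/mL final added, 20 min light-protected before reading.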
# PLK1 PBD inh: blocks phosphopeptide binding to human PLK1 polo-box domain; Plk1 PBD binding of FITC phosphopeptide, fluorescence polarization; Potency, µM, without a hit: max response, negative = inhibition, usual class: inhibitors; hit rate 2.8% among 360,000; further: series mostly up to about 57 µM; on the % scale 0 is the no-effect control and ±100 the full control effect; nearly all actives have a fitted effect of over 65% in size
# G9a block: inhibitors of human histone lysine methyltransferase G9a | G9a H3K9 monomethylation, AlphaScreen, 2 h | Potency, µM (top dose mostly 102 µM), for inactives: at the top dose activity, negative = inhibition, usual class: inhibitors | hit rate 8.8% among 350,000 | AID 504332; further: on the % scale 0 is the no-effect control and ±100 the full control effect; nearly all actives have a fitted effect of over 75% in size
#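 Step 1: enzyme (final 20 nM) with compound, 15 min RT. Step 2: substrate peptide 500 nM and SAM 20 uM, 2 h RT. Step 3: anti-H3K9me1 antibody and AlphaScreen beads, 10 min, then plate read.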
# HP1b binding inh: HP1-beta chromodomain-methylated histone interaction inhibition | P83916 | hit rate 0.56% among 390,000 | AlphaScreen HP1-beta / biotin-H3K9me3 peptide binding | Potency, µM (titrated, usually from 114 µM), without a hit: at the top dose activity change, negative = inhibition, usual class: inhibitors; further: nearly all actives have a fitted effect of over 70% in size
#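 AlphaScreen: HP1-beta (50 nM) preformed 30 min with biotin-H3(1-18)K9me3 peptide (50 nM) in PBS pH 7.4, 0.01% Tween-20. Compound added for 30 min at RT, then streptavidin donor/nickel chelate acceptor beads (10 ug/mL) for 30 min.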
# JMJD2A Tudor inh: JMJD2A Tudor domain (human) inhibition; O75164; AlphaScreen JMJD2A-Tudor / H3K4me3 peptide binding; Potency, µM (highest dose often 114 µM), inactives show top-dose activity change, negative = inhibition, most hits filed as inhibitors; hit rate 4.4% among 390,000; further: on the % scale 0 is the no-effect control and ±100 the full control effect; nearly all actives have a fitted effect of over 50% in size
# Starred values were filed as active, the others as inactive; ? = inconclusive; . = not tested or not shown; ! = a repeat was not active; [ ] = remark or other dose. The call rests on the fitted dose curve; in most records, active means well fitted curve in the direction sought with a large enough effect; inconclusive means small, poorly fitted or top-dose-only effect, or another doubt; inactive means no such curve, though single readings can be large; an effect the other way counts as inactive or inconclusive. Potency means the concentration at half of the fitted maximal effect.
SMILES,Sfp PPTase inh,BAZ2B block,PLK1 PBD inh,G9a block,HP1b binding inh,JMJD2A Tudor inh
OC(COCc1cccs1)CN1CCN(c2cccc(Cl)c2)CC1 (stereo not given),?,50µM*,-8%,10µM*,?,2.8µM*
COC(=O)c1ccccc1NN=Nc1ccccc1[N+](=O)[O-],.,.,2%,.,.,.
COC(=O)c1cc(NC(=O)c2ccccc2)c(=O)oc1/C=C/Nc1ccc(Oc2ccccc2)cc1,16%,-14%,22%,0%,15%,-29%
COc1ccc2[nH]c3c(=O)n(CCCCCC(=O)NCCC(C)C)c(=S)[nH]c3c2c1,0%,3%,-14%,9%,20%,-18%
Cc1ccccc1OCC(=O)Nc1cccc(Cl)c1C,11%,?,0%,.,60%,-3%
COc1ccccc1OC(=O)CCc1nc2ccccc2s1,14µM*,?,?,50µM*,51%,0%
N#Cc1cccc(NC(=O)N2CC3(CCN(C(=O)c4ccco4)CC3)C2)c1,5%,.,.,9%[12.7 µM],.,.
Cc1ccc(C(=O)Nc2nnc([C@H]3C[C@H](O)[C@@H](CO)O3)s2)cc1,.,.,-4%,.,.,.
CC(C)(C)C(=O)/C=c1\s/c(=C\c2ccc(-c3ccc([N+](=O)[O-])cc3)o2)c(=O)n1CC(=O)NC(N)=O,?,?,38%,45µM*,12%,-8%
C#CCOCCOCCOCCNc1nc(N2CCN(C(=O)[C@H](C(C)C)n3cc(CCO)nn3)CC2)nc(N2CCN(C(=O)[C@H](CCCCN)n3cc(CCCC)nn3)CC2)n1,-2%,?,0%,28µM*,25%,-35%
C/C=C/Cn1c(SCc2ccccc2)nc2c1c(=O)[nH]c(=O)n2C,?,-8%,24µM*,35µM*,-21%,-20%
NC(=O)C1CCN(C2=C(Cl)C(=O)c3ccccc3C2=O)CC1,18µM*,25µM*,27µM*,11µM*,?,-29%
O=C(O)C=Cc1c[nH]c2nccnc12,.,.,9%,.,.,.
COc1cc(CN2CCC(C(=O)NCCC(C)C)CC2)ccc1OCc1ccccc1,10%,-37%,6%,50µM*,?,28µM*
O=C1CCCC2=C1Sc1ccc(Cl)cc1N2,-10%,?,14%,4%[59 µM],20%,-13%
Cc1ccc2nc(N3CCN(C)CC3)c(C=O)c(=O)n2c1,6%,-1%,-3%,-15%,33%,-9%
O=C(NCCCN1CCN(c2ccccc2)CC1)c1nnc(Cc2ccc(F)cc2)o1,.,-18%,.,-11%[59 µM],34%,-20%
Oc1ccc(/C=N/NC(=S)NCCN2CCOCC2)c(O)c1,7%,10µM*,3%,?,8%,56µM*
O=C(CCCn1c(=S)[nH]c2ccccc2c1=O)N1CCCCC1,-1%,4%,-4%,?,35%,56µM*
Cc1c(C(=O)O)cccc1-n1c(C)cc(/C=N/Nc2ccc([N+](=O)[O-])cn2)c1C,32µM*,45µM*,?,45µM*,-29%,-2%[11.4 µM]
CCCOc1ccc(C2C(C(=O)c3cc4ccccc4o3)=C(O)C(=O)N2c2cc(C)on2)cc1OC (stereo not given),10%,-8%,?,.,19%,-33%
COc1ccccc1-c1nc(N(C)C)c2ccccc2n1,4%,.,.,-8%[0.501 µM],.,.
O=c1cc[nH]c2c1ccc1cccnc12,.,56µM*,3%,?,56%,-28%
O=C(Nc1ccc2snnc2c1)N1CCOCC1,-11%,9%,-24%,?,21%,-5%
Cc1ccccc1N1C(=O)C(Cl)=C(N2CCCCCC2)C1=O,-26%,127%,-1%,134%,279%,85%
SMILES,Sfp PPTase inh,BAZ2B block,PLK1 PBD inh,G9a block,HP1b binding inh,JMJD2A Tudor inh
CCc1nc2sc3c(=O)[nH]cnc3c2c2c1CSC(C)(C)C2,45µM*,?,27µM*,2.2µM*,16%,-33%
S=C(NCCCc1cnc[nH]1)NCCCN(Cc1ccc(Cl)cc1)c1ccc(Br)cn1,.,.,.,.,.,50µM*
O=C(Oc1ccc(N(Cc2cccs2)C2=NS(=O)(=O)c3ccccc32)cc1)c1ccccc1Cl,-1%,-1%,2.7µM*,-6%[59 µM],?,?
COc1ccccc1/C=C1\SC(=S)N(CCC(=O)NC2=NCCS2)C1=O,-8%,-37%,-17%,-4%[59 µM],?,-31%
CN(C)CCNC(=O)c1cccc(S(=O)(=O)Nc2ccc(F)cc2)c1,0%,-24%,-4%,?,21%,-16%
COc1ccc(Nc2nc(NCc3ccco3)nc(N/N=C/c3ccc(O)cc3)n2)cc1,4%,22µM*,-2%,?,-15%,?
Clc1cc(Br)ccc1OCCCNCc1ccccc1,-22%,?,-4%,7.1µM*,?,2.8µM*
COc1ccc(C(=O)CSc2nc(C)cc(=O)[nH]2)cc1,-1%,4%,-18%,25µM*,24%,-1%
Cc1c(S(=O)(=O)c2ccccn2)c(N)n(Cc2ccccc2)c1C,3%,-35%,-16%,14µM*,5%,?
COc1ccc(OC)c(CNC(=O)c2ccc3nc(C(C)C)oc3c2)c1,.,-7%,.,4%[59 µM],9%[57 µM],-15%
Cc1ccc2oc(=O)c3cc(C(=O)Nc4ccc(F)cc4F)sc3c2c1,.,-4%,.,12%[59 µM],36%,5%
COc1ccccc1-c1nc(S(=O)(=O)c2ccccc2)c(N2CCCCC2)o1,?,-23%,?,25µM*,?,79µM*
C=Cc1ccc(Cn2c(C(=O)O)c(CNCCc3ccco3)c3ccc(C)cc32)cc1,.,45µM*,.,?,-13%,?
CCC/C(=N\NC(=O)c1ccc(OC)c(OC)c1)c1ccccc1,8%,.,4%,79µM*,45%,7%
CN(c1ccccc1C(=O)Nc1ccccc1-c1ccccc1)S(C)(=O)=O,7%,-6%,1%,-2%,23%,-11%
Cc1cc(C)cc(NC(=S)/C(=C(\[O-])c2ccc(Cl)cc2Cl)[n+]2ccccc2)c1,11%,?,30µM*,?,-8%,1%[11.4 µM]
NC(=O)c1cc(S(=O)(=O)N2CCCC2)ccc1OCCOc1ccccc1,.,-5%,-3%,-3%[12.7 µM],29%,-1%
